p47phox inh – inhibitors of human p47phox binding | P14598 | p47phox/p22phox peptide binding, fluorescence polarization, 2 h | inhibition, % at 24.7 µM | 0.53% of 220,000 active;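 also: 0% = p47phox with labelled peptide and 100% = labelled peptide alone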
Mcl1 Bid PPI – Mcl-1/Bid interaction inhibition. AID 1021. 0.97% of 220,000 active. inhibition, % at 21.7 µM. TR-FRET Mcl-1/Bid-Dy647 peptide binding, 1536-well;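 active = compounds that cut the binding signal by more than half at the single screening dose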;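 also: His-tagged Mcl-1 with europium anti-His antibody binding Bid BH3 peptide; 0% = Mcl-1 plus peptide wells and 100% = peptide-only wells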
eIF4E 4G PPI – eIF4E/eIF4G interaction inhibition in translation initiation | TR-FRET eIF4E-eIF4GI(517-606) binding, 2 h | 0.37% of 220,000 active | inhibition, % at 21.7 µM | P63073+Q04637;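 also: 0% = full FRET control wells and 100% = background wells lacking eIF4GI fragment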
Mcl1 Noxa PPI – disrupts binding of human Mcl-1 to Noxa peptide | TR-FRET Mcl-1/Noxa peptide binding, 2 h | 1.5% of 220,000 active | AID 1022 | inhibition, % at 21.7 µM;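 active = compounds that cut the protein-peptide binding signal by more than 50% relative to plate controls in a single-dose test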;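 also: His-tagged Mcl-1 with rhodamine Noxa BH3 peptide and terbium anti-His antibody; 0% = Mcl-1 plus Noxa peptide wells and 100% = peptide-only wells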
Mcl-1 Bim block – disrupts Bim peptide binding to human Mcl-1; Bead-based flow cytometry, Bim peptide-Mcl-1 binding; inhibition, % at 10 µM; 0.1% of 190,000 active; AID 1009; in the data active = inhibition above about 40%;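 also: 0% = no compound tracer wells and 100% = peptide blocker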
14-3-3 Bad PPI – disrupts binding of bovine 14-3-3 zeta to phospho-Bad peptide; TR-FRET 14-3-3zeta/Dy647-pBad peptide displacement, 1 h; inhibition, % at 21.7 µM; P63103; 0.71% of 220,000 active;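 active = inhibition above about 70%, limit read from the data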;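 also: 0% = full 14-3-3 plus peptide FRET controls and 100% = background without 14-3-3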
Target sequence (P63103 whole entry, looked up): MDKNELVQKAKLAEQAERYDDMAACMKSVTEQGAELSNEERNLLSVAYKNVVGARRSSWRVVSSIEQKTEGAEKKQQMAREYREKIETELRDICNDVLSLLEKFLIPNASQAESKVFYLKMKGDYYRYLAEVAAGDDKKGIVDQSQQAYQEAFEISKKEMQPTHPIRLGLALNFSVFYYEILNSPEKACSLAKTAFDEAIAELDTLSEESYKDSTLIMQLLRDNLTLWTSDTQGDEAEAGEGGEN
An asterisk follows results filed as active; · = not tested or not shown; + = active, no number; [ ] = dose if it differs, or a comment. In the library only some 3.3% were active in any assay of this set; here they are far more common.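 The calls were made as follows, unless noted: active = inhibition above about 30% (limit read from the data); inactive = the rest.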

SMILES | p47phox inh | Mcl1 Bid PPI | eIF4E 4G PPI | Mcl1 Noxa PPI | Mcl-1 Bim block | 14-3-3 Bad PPI
Cc1nc(N2N=C(c3ccc(Cl)cc3)CC2c2ccco2)sc1C(=O)N(C)C (centres undefined) | -16 | -23 | 2 | 24 | 0 | -8
COc1cc2nc(CN3CCOCC3)n(CC(=O)NCC(F)(F)F)c(=O)c2cc1OC | -1 | -16 | 5 | -11 | · | 0
C#CCOCCOCCOCCNc1nc(N2CCN(C(=O)Cn3cc(CCCN=C(N)N)nn3)CC2)nc(N2CCN(C(=O)[C@H]([C@@H](C)CC)n3cc(CCC(=O)O)nn3)CC2)n1 | -9 | 6 | 4 | 0 | -3 | 12
CCOC(=O)CSc1ccc(-c2nc3ccccc3[nH]2)cn1 | -4 | -13 | 2 | 51* | 0 | 10
COc1ccc(NC(=O)CCS(=O)(=O)c2cccc3nonc23)c(OC)c1 | 80* | -5 | 0 | 6 | -1 | -2
O=C(C1CCCO1)N1CCN(C(=S)Nc2ccccc2Cl)CC1 (centres undefined) | -3 | -11 | 4 | 1 | -10 | -3
Cc1ccc(NC(=S)NCc2ccc(S(N)(=O)=O)cc2)cc1Cl | -4 | -57 | -1 | -6 | 0 | -17
C#Cc1ccc([C@@H]2C=C(C(=O)N3CCOCC3)O[C@H](OCC)[C@H]2CCCO)cc1 | · | 3 | 0 | -8 | -1 | 0
Cc1ccc(S(=O)(=O)Nc2cccc(-c3cn4ccsc4n3)c2)cc1 | -24 | -9 | 2 | 4 | -3 | -5
Cc1ccc(Nc2nc(N)nc(CN3CCc4ccccc4C3)n2)cc1 | 77* | -6 | -4 | 5 | 1 | -9
Nc1nnc(SCC(=O)c2ccc3ccccc3c2)s1 | 92* | -4 | -14 | 17 | -2 | -1
CCOC(=O)C1(CCc2ccccc2)CCN(C(=O)[C@@H]2C[C@@H](C)NC(=S)N2)CC1 | 0 | -78 | 0 | 6 | -1 | -9
CSc1nc(Cl)c(Cc2ccc(OCC(C)C)cc2)c(N2CCOCC2)n1 | -5 | -11 | 5 | 8 | -8 | 0
C=CCn1c(C2CCCCC2)n[nH]c1=S | -2 | -38 | 2 | 12 | -10 | -15
CCCCCCN(C(=O)CCl)c1ccccc1 | -9 | -16 | -2 | -7 | · | -1
Cn1c(=O)c(Nc2ccc(O)cc2)c2c3c(cccc31)C(=O)c1ccccc1-2 | 6 | -12 | 10 | 66* | 0 | -13
CC(=O)Nc1nc(C)c(Oc2ccc(C)cc2)c(=O)[nH]1 | -2 | -10 | 3 | -22 | · | 0
CC(C)CCN1CCN(C2CSCCSC2)CC1CCO (centres undefined) | 42* | -56 | -4 | 18 | -3 | -6
COc1cccc(-n2c(SCc3cc(=O)oc4cc(O)c(O)cc34)nc3ccccc3c2=O)c1 | -42 | -64 | 2 | 100* | -1 | 6
CC(=O)N(c1cccc(Br)c1)c1nc(C)cc(C)c1C#N | -10 | -18 | 0 | -1 | · | -10
COc1ccc(/C=N/Nc2nc(-c3cccnc3)nc3ccccc23)cc1OC | -11 | -22 | -1 | 50 | · | 0
CC(C)(C)n1nnnc1CN(Cc1ccco1)Cc1cc2cc3c(cc2[nH]c1=O)OCO3 | 2 | -11 | -13 | 35 | -3 | -15
O=S(=O)(Cc1ccc(Cl)cc1)c1ncc(CO)n1Cc1ccccc1 | -13 | -9 | -1 | 1 | 0 | -8
O=C(CSc1cccc[n+]1[O-])Nc1cc2c(cc1Cl)C(=O)c1ccccc1C2=O | 33* | 81* | 26 | 85* | 0 | 99*[fluorescence artefact?]
CSc1nc2nc(-c3ccccc3)cc(=O)n2[nH]1 | 3 | -4 | -8 | -9 | 5 | 79*
CCc1ccc(NC(=O)N(CCN2CCOCC2)Cc2ccc3c(c2)CCCN3CC)cc1 | 43* | -69 | 2 | 74* | -7 | -10
O=C(NCCc1ccncc1)c1ccccc1F | -7 | -3 | 61* | -5 | 1 | 1
CCOC(=O)c1c(C)[nH]c(C(=O)COC(=O)/C=C/c2ccc3c(c2)OCO3)c1C | -35 | 56* | 3 | 24 | -1 | 5
CC1CCCN(C(=O)CSc2nnc(-c3ccncc3)n2C)C1 (centres undefined) | 6 | 6 | -5 | -5 | -28 | 2
CCn1c(CCCc2ccc(OC)c(C)c2)n[nH]c1=S | 2 | -38 | 2 | 33 | -6 | -9
